Bioassay records as filed in PubChem BioAssay.
This is a sample that favours compounds with a hit; in the whole collection about 1% have one here.
HUVEC tox TNFa – HUVEC cytotoxicity counter-screen, TNF alpha stimulated; HUVEC TNFalpha-stimulated, Hoechst cell count, imaging; cell count reduction, % at 2 µM; 0.17% of 93,000 active; AID 848;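 active = cell count reduction exceeding the screen mean by over 5 SD, scaled to untreated wells per plate, cut at about 78% in these data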;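 also: cells counted after 24 h of TNF alpha exposure following the 1 h pretreatment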
F-actin modifier – modifiers of cytoskeleton assembly; HUVEC TNFa F-actin phalloidin imaging, high content; inhibition, % at 2 µM; 0.18% of 91,000 active;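 active = inhibition above the batch mean plus 3 SD and confirmed as a hit by visual image inspection, cut at about 30% in these data, passing the limit was not always enough; inconclusive = above the inhibition threshold but rejected on visual inspection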
VCAM1 TNFa inh – reduces TNF alpha induced VCAM1 expression in HUVEC; inhibition, % at 2 µM; 0.48% of 95,000 active; HUVEC TNFa-induced VCAM-1 immunofluorescence, high-content imaging;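 active = inhibition above the batch mean plus 3 SD, with images confirmed as a hit by eye, cut at about 37% in these data; inconclusive = inhibition above that limit but hit not confirmed in images; inactive = inhibition not above that limit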
E-sel TNF inh – blocks E-selectin expression induced by TNF alpha. HUVEC TNFa-induced E-selectin immunofluorescence, high content. inhibition, % at 2 µM. 0.71% of 120,000 active;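 active = inhibition above the batch mean plus 3 SD, and confirmed as a hit on visual image review, cut at about 43% in these data; inconclusive = passes the inhibition cutoff but fails visual image review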
Numbers stand for hits; n = inactive; u = inconclusive; x = no result given.

SMILES | HUVEC tox TNFa | F-actin modifier | VCAM1 TNFa inh | E-sel TNF inh
COc1ccccc1-n1c(=O)c2c3c(sc2n2c(=S)[nH]nc12)CCC3 | x | x | x | n
O=C(Oc1ccc(/C=N/Nc2ccccc2)cc1)c1ccccc1 | n | n | n | 58
CC(C)C(=O)Nc1ccc(NC(=O)c2ccccc2Cl)nc1 | 83 | n | n | n
COC(=O)C1=C(C)N=c2s/c(=C3\C(=O)Nc4ccccc43)c(=O)n2C1c1ccccc1 (stereo not given) | n | n | n | n
N#CCCN(C(=S)NC(=O)c1ccco1)c1ccccc1F | x | x | x | n
Cc1ccc2cc(C#N)c(N3CCCC3)nc2c1C | n | n | n | 100
N#Cc1ccc(CSc2nnc(-c3c[nH]c4ccccc34)n2-c2ccccc2)cc1 | x | x | x | n
COc1ccc(/C=N/N2CCN(C3c4ccccc4-c4ccccc43)CC2)cc1O | x | x | x | n
Cc1cc(C)cc(OCC(=O)Nc2nonc2NC(=O)COc2cc(C)cc(C)c2)c1 | n | n | 77.8 | n
Cc1ccc2oc(=O)n(CCCOc3ccccc3)c2c1 | n | n | n | 68
Cc1ccc(S(=O)(=O)N(Cc2ccc(Cl)cc2)c2ccccc2C(=O)NCc2ccco2)cc1 | x | x | x | n
Cc1cccc(NC(=O)CCSc2nc(C)cc(C)n2)c1 | n | n | n | 76
COc1ccc(-n2nc([N+](=O)[O-])c(=NCCc3ccc(Cl)cc3)n2O)cc1 | n | n | n | 55
c1ccc(-n2c(-c3ccncc3)nnc2-c2ccco2)cc1 | n | n | n | n
COc1ccc(C(=O)/C=C/c2ccc(F)cc2)c(OC(=O)c2ccc([N+](=O)[O-])cc2)c1 | n | n | n | 70
CCCCn1c2nc3ccccc3nc2c2c(=O)n(CCC(C)C)cnc21 | n | n | n | n
CC(C)(C)c1ccc(OCCCNCc2ccccc2)cc1 | x | x | x | 95
CC(C)CCN1C(=O)c2ccc(C(=O)NCC3CCCO3)cc2C1=O (stereo not given) | n | n | n | n
COc1cccc(/C=C/C(=O)OCC(=O)Nc2ccc(N3CCOCC3)cc2)c1OC | x | x | x | n
Cn1cc([N+](=O)[O-])c(C(=O)Nc2ccc(Br)cn2)n1 | n | n | n | 54
CCOC(=O)C1=C(CC)OC(N)=C(C#N)C1c1ccc(OC)c(C)c1OC (stereo not given) | x | x | x | n
C/C(Cl)=C/Cn1c(NCCCn2ccnc2)nc2c1c(=O)[nH]c(=O)n2C | n | n | n | n
CCOC(=O)/C=C/S(=O)(=O)c1ccc(NC(C)=O)cc1 | n | n | n | 76
OCCCCNc1cccc2ccccc12 | n | n | 43 | x
c1csc(C(c2nnnn2C2CCCC2)N2CCCC3(CCCCC3)C2)c1 (stereo not given) | n | n | n | 57
SMILES | HUVEC tox TNFa | F-actin modifier | VCAM1 TNFa inh | E-sel TNF inh
N#CC1=C(N)C(C#N)(C#N)[C@H](c2ccncc2)[C@H]2CN(C(=O)OCc3ccccc3)CC=C12 | x | x | x | 96
OCCN=C(c1ccccc1)C12CN3CN(CN(C3)C1)C2 | n | n | 60 | x
CN1CCN(C(=O)CCc2nc3ccccc3c(=O)[nH]2)CC1 | n | n | n | n
CCOC(=O)c1sc2nc(CSc3nc4ccccc4n3CC)[nH]c(=O)c2c1C | n | n | n | 77
CCCN(CCC)C(=O)Cn1c(=O)n(CCCCCC(=O)Nc2ccccc2)c(=O)c2sccc21 | x | x | x | n
Cc1ccc(O)c(NC(=O)CCC2CCCCC2)c1 | n | n | 79 | n
COc1ccc(-c2csc3ncnc(Oc4cccc5ccc(C)nc45)c23)cc1 | x | x | x | 89.1
CCOC(=O)C1C(c2cc(OC)c(O)c(OC)c2)NC(=S)NC1(O)C(F)(F)F (stereo not given) | x | x | x | 72.0
O=C(Oc1nsnc1N1CCOCC1)N1CCOCC1 | n | n | n | 77
FC(F)(F)c1cccc(-c2ccn3ncnc3n2)c1 | x | x | x | n
Cc1cc2ccccc2c(=O)n1CC(=O)N1CCN(c2cccc(Cl)c2)CC1 | x | x | x | n
CCn1c(SCC(=O)NCC(=O)Nc2ccc(F)cc2)nnc1-c1cccs1 | n | n | n | x
CC(C)c1c(O)cc(-c2ccncc2)n(-c2ccc(Cl)cc2)c1=O | x | x | x | 68
CNC(=O)CN(c1ccc(OC)cc1)S(=O)(=O)c1ccc(F)cc1 | n | n | 93 | n
CC(C)(C)SCCNC(=O)CN(c1ccc(F)cc1)S(C)(=O)=O | 79 | n | 90 | x
NC(=O)C1CCCN(C(=S)Nc2cccc3ccccc23)C1 (stereo not given) | x | x | x | 70
CCCCC(CC)C(=O)Nc1ncc([N+](=O)[O-])s1 (stereo not given) | x | x | x | n
Cc1ccc(-n2[nH]c(C)c(C=Nc3ccc(S(=O)(=O)N4CCOCC4)cc3)c2=O)c(C)c1 | x | x | x | n
O=C1c2ccccc2NC(c2ccc(Cl)cc2Cl)N1O (stereo not given) | n | n | n | n
CN(C)c1nc(N(C)C)nc(N(C#N)CCOc2ccccc2)n1 | n | n | 97 | n
Cc1cccc(NC(=S)Nc2ccccn2)c1C | x | x | x | 62
Cc1ccc(C)n1NC(=O)c1cccs1 | n | n | n | 100
Cc1cccc(/C=N/NC(=O)C2CCCNC2=O)c1 (stereo not given) | x | x | x | n
O=C(CN1CCN(Cc2ccccc2Cl)C1=O)NCc1ccco1 | n | n | n | 64
O=C1CN(C(=O)COc2ccc(F)cc2Br)c2ccccc2N1 | x | x | x | n
SMILES | HUVEC tox TNFa | F-actin modifier | VCAM1 TNFa inh | E-sel TNF inh
O=C1CC(c2ccccc2)CC2=C1CN(C1CCCCC1)CN2 (stereo not given) | n | n | n | 70
O=C(NCCN1C(=O)S/C(=C\c2ccccc2)C1=O)c1cc(S(=O)(=O)N2CCOCC2)c(Cl)cc1Cl | x | x | x | n
CC(C)(C)SCCNC(=O)CN(c1ccc(F)c(Cl)c1)S(C)(=O)=O | n | n | n | n
CCN(c1ccc(NC(=O)COC(=O)CCC(=O)c2ccc(F)cc2)cc1)C(C)C | n | n | n | n
CCOC(=O)CS(=O)(=O)c1nc(-c2ccccc2)cc(C(F)(F)F)n1 | n | n | n | 67.1
O=C(CN(CC1CCCO1)C(=O)CCC(=O)Nc1nccs1)NCc1ccc2c(c1)OCO2 (stereo not given) | n | n | n | 100
CC(=O)N1CCC2(CC1)C(C#N)=C(N)Oc1c2sc2nc(C)cc(C)c12 | x | x | x | n
C=CCc1ccccc1OCC(O)CN(C(C)C)C(C)C (stereo not given) | n | n | n | n
O=C(O)C1CC=CCC1C(=O)N1CCc2ccccc21 (stereo not given) | n | n | n | n
O=[N+]([O-])c1cnccc1Nc1ccc(F)cc1 | 94.4 | 84.7 | 53.3 | n
CCOC(=O)c1sc(=N)n(-c2ccc(OC)cc2)c1C | n | n | n | 64.2
CCOC(=O)C1CCCN(c2ncnc3c2cnn3-c2ccc(OC)cc2)C1 (stereo not given) | n | n | n | x
COc1ccc2nc(SCc3nc(N)nc(Nc4ccccc4)n3)[nH]c2c1 | n | n | n | 95
COc1ccc2c(c1)C1CC(C)(NC(=O)C1S(=O)(=O)c1ccc(F)cc1)O2 (stereo not given) | x | x | x | 77
CCOC(=O)/C(=C\c1cccnc1)C(=O)c1cc(C(C)=O)c(Nc2ccccc2)s1 | n | x | 54 | n
Cc1nonc1NC(=O)CSc1nc(C2CCCCC2)nc2ccccc12 | n | 83 | n | n
Clc1ccc(C2=Nn3c(nnc3-c3cccnc3)SC2)s1 | n | n | 78 | x
COC(=O)c1ccc(Oc2ccc(C(F)(F)F)cn2)cc1 | x | x | x | n
